Assay outcomes from PubChem.
In the library only some 1.6% were active in any assay of this set; here they are far more common.
Rce1 inhib: blocks yeast Ras-converting enzyme; hit rate 0.27% among 290,000; yeast membranes, quenched prenylated peptide cleavage fluorescence; Q03530; calls only;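 active means fall in fluorescence gain of 50% or more versus controls, with final raw signal at or below 3038400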;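 further: plate controls were neutral control wells for no effect and wells lacking membranes for full effect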
Target sequence (Q03530 whole entry, looked up): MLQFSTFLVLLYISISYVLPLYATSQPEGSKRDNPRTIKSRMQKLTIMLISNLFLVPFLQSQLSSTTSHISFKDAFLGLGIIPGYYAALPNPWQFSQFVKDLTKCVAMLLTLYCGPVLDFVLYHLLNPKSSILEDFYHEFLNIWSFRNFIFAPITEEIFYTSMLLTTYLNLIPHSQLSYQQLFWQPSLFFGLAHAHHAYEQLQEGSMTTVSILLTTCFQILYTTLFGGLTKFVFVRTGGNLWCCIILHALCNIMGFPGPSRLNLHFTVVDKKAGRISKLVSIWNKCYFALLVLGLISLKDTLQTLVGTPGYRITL
PERK inhibitor: blocks human PERK kinase | Q9NZJ5 | CHO PERK-DD fusion, SEAP luminescence translation reporter | hit rate 0.17% among 220,000 | inhibition, % at 5.6 µM;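 active means inhibition above the mean inhibition of all tested compounds plus 3 SD, set separately per screening campaign, cut at about 2.9% in these data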;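 further: PERK kinase domain activated by AP20187 dimerizer at 100 nM; 0% = DMSO with dimerizer and 100% = rapamycin at 8.4 µM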
NLRP3 yeast inh: blocks the NALP3 inflammasome reconstituted in yeast; Yeast reconstituted NLRP3/ASC/caspase-1, beta-gal luminescence, 24 h; inhibition, % at 10 µM; hit rate 0.39% among 330,000; AID 2825;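 active means inhibition of 50% or more; inactive means inhibition below 50%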;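 further: plate controls were induced DMSO wells for no effect and uninduced yeast grown without galactose for full effect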
V-ATPase pH: regulators of yeast V-ATPase proton transport; S. cerevisiae, pHLuorin cytosolic pH fluorescence; response, % at 10 µM; hit rate 0.37% among 350,000; in the data active means response mostly above about 7.3%, no sharp cut-off; inactive means mostly below about 5.4%; further: actives read high
NALP1 inh: NALP1 inhibition; S. cerevisiae NALP1/ASC/caspase-1 growth, X-gal OD620, 72 h; inhibition, % at 10 µM; hit rate 0.61% among 280,000; in the data active means inhibition mostly above about 24%, no sharp cut-off; inactive means mostly below about 32%
CR mimetic SO: yeast age-related superoxide inhibition as caloric restriction mimetic | S. cerevisiae aged cells, superoxide DHE fluorescence; hits give low values | superoxide response (% of plate mean), % at 10 µM | hit rate 0.18% among 330,000 | AID 2690;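 active means superoxide response under a set limit, about three screen SD below normal, cut at about 65% in these data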;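 further: yeast aged for seven days with compound at 30 °C before DHE staining; 100% = average MFI of all compound-treated wells on the plate with controls excluded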
* hit, by the source's call; i = inactive; . = not tested or not shown; + = active, no number.

SMILES | Rce1 inhib | PERK inhibitor | NLRP3 yeast inh | V-ATPase pH | NALP1 inh | CR mimetic SO
CCCCOc1ccc(-c2cc(C(F)(F)F)c(C#N)c(SCC(=O)O)n2)cc1 | + | 0.7 | 16.6 | -1.1 | -5.5 | 99.5
O=c1ccc(-c2ccccc2)n[nH]1 | i | 3.0* | 27.3 | -3.5 | 8.0 | 85.8
CC1(C)CC(=O)C=C(c2ccc(-c3cccc4c3sc3ccccc34)cc2)C1=O | . | . | . | -1.0 | . | .
O=C(CN1C(=O)C2CC=C(Cl)CC2C1=O)Nc1ccc(C(=O)O)cc1 (stereo unspecified) | i | 1.9 | -1.4 | 2.0 | 23.1 | 109.4
O=c1[nH][nH]c(-c2ccccc2)c1C=Nc1cccc(Cl)c1 | i | 2.9* | 8.8 | -0.5 | -8.9 | 106.2
COc1ccccc1/C=C/C=N/NC(=O)CN1CCN(S(=O)(=O)c2ccc(C)cc2)CC1 | + | -0.8 | 5.2 | -3.0 | 43.7 | 111.4
CC1=C(C(=O)N(C)C)CC(CC(=O)NC2CCCCC2)C(=O)N1CCCN1CCCC1=O (stereo unspecified) | . | . | . | -0.3 | . | .
CCn1cc(S(=O)(=O)c2ccc(OC)cc2)c(=O)c2cc(F)c(N3CCN(C)CC3)cc21 | + | . | 3.0 | -2.8 | 22.1 | 98.5
C/C(Cn1nc([N+](=O)[O-])cc1C)=N\NC(=O)COc1ccc(Cl)cc1Cl | i | 0.5 | 21.4 | -2.4 | 3.4 | 55.0*
O=Nc1ccc(NO)c2ccccc12 | . | . | . | -1.9 | . | .
CCOC(=O)C1C(c2ccc(O)c(OC)c2)NC(=O)NC1(O)C(F)(F)F (stereo unspecified) | i | . | 5.8 | -0.1 | 34.0* | 105.4
CCOC(=O)N1CCN(C(=O)CN2C(=O)COc3ccc(C(C)(C)C)cc32)CC1 | i | -1.1 | 8.9 | 3.0 | 26.4* | 105.3
CCOc1ccc(S(=O)(=O)Nc2ccc(C(=O)N/N=C(\C)c3ccc(-n4ccnc4)cc3)cc2)cc1 | i | -0.8 | 2.3 | 1.8 | 34.9* | 96.7
O=C1[C@H]2[C@@H](c3ccc(F)cc3)N3C(=O)N(c4ccc(Br)cc4)C(=O)[C@@]3(Cc3ccc(Cl)cc3)[C@H]2C(=O)N1C1CCCCC1 | i | . | 5.2 | 11.8* | 6.4 | 95.2
OCC(O)C(O)C(O)C(O)c1nc2ccccc2[nH]1 (stereo unspecified) | i | 1.1 | 4.8 | -0.1 | 25.1* | 116.4
COc1ccc(N(CC(=O)Nc2ccc(Cl)cc2)S(=O)(=O)c2c(C)n[nH]c2C)cc1 | i | . | 6.4 | 1.2 | 7.6 | 106.4
COc1ccc(C2CC(=O)C(C=NCCCO)=C(O)C2)cc1 (stereo unspecified) | i | . | 3.0 | 2.8 | 4.9 | 111.5
CNC(CC(=O)c1ccc([N+](=O)[O-])cc1)C(Cl)(Cl)Cl (stereo unspecified) | . | 0.7 | . | 68.6* | 115.3* | 107.6
CC(=O)C(C)Oc1ccc2c3c(c(=O)oc2c1)CCCC3 (stereo unspecified) | + | -1.0 | 16.6 | 1.7 | -6.7 | 71.7
COc1ccccc1NC(=O)CN(c1ccc(C23CC4CC(CC(C4)C2)C3)cc1)S(C)(=O)=O | + | -0.5 | -9.1 | -0.2 | 6.6 | 88.3
CC(C)Sc1nc(N2CCOCC2)c2c(c1C#N)CC(C)(C)SC2 | i | -0.8 | 4.1 | -2.8 | 35.6* | 89.7
CCCCCCc1nc2nc(Cl)c(Cl)nc2[nH]1 | . | . | . | 0.5 | . | .
COc1cccc2cc(CC(=O)c3ccccc3)c(=O)oc12 | i | . | 10.2 | 0.7 | 7.1 | 98.3
Cc1ccc(N=Nc2c(O)c3ccccc3[nH]c2=O)c(S(=O)(=O)N(C)C)c1 | . | 3.3* | . | . | 24.8 | .
Cc1ccccc1CSCC1Nc2ccc(C(=O)NCCc3ccccc3)cc2NC1=O (stereo unspecified) | . | . | . | 4.7 | . | .
SMILES | Rce1 inhib | PERK inhibitor | NLRP3 yeast inh | V-ATPase pH | NALP1 inh | CR mimetic SO
CCN1CCC(NC(=O)Nc2ccc(F)cc2)CC1 | i | 1.4 | 19.1 | 1.3 | 18.6 | 99.2
CCN(CC)c1ccc(/C=N/NC(=O)C(O)(c2ccccc2)c2ccccc2)o1 | + | 0.2 | -9.0 | . | 31.0 | 99.0
COc1ccc(C=NN=C2c3ccccc3-c3ccccc32)cc1OC | . | . | . | 2.5 | . | .
CC(C)CC(=NNC(=O)c1ccncc1)c1cc(Cl)ccc1O | . | . | . | 0.3 | . | .
Cc1cccc(NC(=O)c2nc[nH]c2C(=O)Nc2ccccc2F)c1 | . | . | . | -0.3 | . | .
Oc1ccc(-c2cn3cc(C(F)(F)F)ccc3n2)cc1 | + | -0.6 | 25.1 | 2.4 | 38.1 | 113.2
Nc1ccn([C@@H]2O[C@H](CN=C3NS(=O)(=O)c4ccccc43)[C@@H](O)[C@H]2O)c(=O)n1 | . | . | . | 1.5 | . | .
COc1ccc(NCc2ccc([N+](=O)[O-])s2)c(OC)c1 | . | 0.8 | . | 1.4 | 52.5* | 90.7
c1ccc2[nH]c(-c3cscn3)nc2c1 | i | 1.5 | . | -1.4 | 28.7 | 94.1
N#Cc1c(C(F)(F)F)cc(-c2ccc(F)cc2)nc1SCC(=O)O | i | 0.5 | 5.3 | 5.2 | -3.1 | 106.3
Cc1ccc(S(=O)(=O)c2ncccc2N)cc1 | i | . | -7.3 | 0.2 | -3.3 | 89.5
COc1ccc(N2CC(C)(C)[C@H](CC(=O)Nc3ccccc3)C2=O)cc1 | . | . | . | 1.0 | . | .
Cc1ccc(/C=N/NC(=O)CN2CCN(Cc3ccccc3)CC2)o1 | i | -0.3 | 8.4 | 0.9 | 44.8* | 117.1
CCCCCCCCCCCC(=O)NC(C(=O)O)C(O)c1ccccc1 (stereo unspecified) | i | 1.4 | 0.4 | -4.3 | 26.7* | 113.7
CCc1ccccc1NC(=O)c1cc(S(=O)(=O)N2CCCC2)c[nH]1 | i | . | 13.2 | 0.8 | 13.7 | 100.6
CCC(C(=O)NC(C)(C)C)N(Cc1ccc(OC)cc1)C(=O)c1snc(C(N)=O)c1N (stereo unspecified) | . | . | . | 0.0 | . | .
O=C(Nc1cccc2ccccc12)c1ccc(OC(=S)N2CCOCC2)cc1 | + | -0.1 | -6.2 | 8.6 | 13.1 | 101.6
COc1cc([N+](=O)[O-])cc2sc(NC(=O)C(C)(C)C)nc12 | i | 3.5* | 24.2 | 4.4 | 12.4 | 99.8
Cc1ccc(Nc2nc(-c3ccc(S(=O)(=O)N4CCCC4)cc3)cs2)cc1C | i | -0.8 | 7.1 | -0.3 | 12.8 | 82.0
CCCc1n[nH]c2c1C(=O)CC(C)(C)C2 | i | 0.6 | 8.5 | -3.4 | 19.1 | 99.8
O=C(c1cc2ccccc2o1)N1CCN(Cc2nc3ccccc3s2)CC1 | . | . | . | 1.2 | . | .
C[C@H](O)CNC(=O)c1[nH]cnc1C(=O)Nc1cccc(Cl)c1 | . | . | . | 0.4 | . | .
Cc1cc(C)nc(SCC(=O)NNC(=O)c2ccccc2C)n1 | i | -0.6 | 7.1 | -1.0 | -10.0 | 65.1*
Cc1ccc(NC(=O)C2=NNC(=O)CC2)cc1F | i | 0.1 | -0.8 | -4.6 | 36.0* | 149.1
O=C(Nc1ccc(Cl)cc1)ON=C1CCCC1 | i | 0.6 | 13.7 | 5.7 | 94.5* | 115.3
CCOc1cc(-c2nc(-c3ccncc3)no2)cc(OCC)c1OCC | i | 0.9 | -25.3 | -6.8 | 22.0* | 115.8
